PubChem BioAssay (NCATS)
“And” between values parts separate entries of the source, which are not always exact repeats. Equal entries are not always repeated. Inconclusive results are not listed. Entries that show only a call come without a potency. Where a structure was tested more than once in an assay, its records may differ in their call. The source made the active and inactive calls. The call rests on the fitted dose curve; in most records, active means well fitted inhibition curve with a large enough effect; inconclusive means small, poorly fitted or top-dose-only effect; inactive means flat fitted curve, though single readings scatter. Peptide text beside a SMILES is read from it.

Test system: MCC-26
Test: qHTS assay to identify novel small-molecules to repurpose for Merkel cell carcinoma treatment (AID 1296009); further: nearly all actives have a fitted effect of over 60% in size
Conditions: MCC and control cell lines, CellTiter-Glo viability, 72 h; series mostly up to 46 µM; activity change, negative = cytotoxicity: at the top concentration
How it was run: (§1)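 Dose-response viability screen; 72 hr exposure at 37 degree celsius; CellTiter-Glo added, 10 min room temperature, luminescence read; RLUs scaled between no-cell and DMSO wells.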
Potency means the concentration at half of the fitted maximal effect.

Row | SMILES | Potency | activity change, negative = cytotoxicity
1 | Cc1cc2cc3c(C)cc(=O)oc3c(C)c2o1 | inactive | –
2 | CN(C)[C@@H](CCOc1cccc2ccccc12)c1ccccc1 | inactive | –
3 | COc1ccc2cc([C@H](C)C(=O)O)ccc2c1 | inactive | –
4 | Cc1ccc(C)c(OCCCC(C)(C)C(=O)O)c1 | inactive | –
5 | Clc1ccc(C(Cn2ccnc2)OCc2ccc(Sc3ccccc3)cc2)c(Cl)c1 (stereo unspecified) | inactive | –
6 | CS(=O)(=O)OCCCCOS(C)(=O)=O | inactive | –
7 | CC1=C(C)C(=O)C(C(CCCCCC(=O)O)c2ccccc2)=C(C)C1=O (stereo unspecified) | inactive | –
8 | COc1cc2nc(N3CCN(C(=O)C4CCCO4)CC3)nc(N)c2cc1OC (stereo unspecified) | inactive | –
9 | CCC1=C(C)CN(C(=O)NCCc2ccc(S(=O)(=O)NC(=O)NC3CCC(C)CC3)cc2)C1=O (stereo unspecified) | inactive | –
10 | O=C(O)CCNC(=O)c1ccc(N=Nc2ccc(O)c(C(=O)O)c2)cc1 | inactive | –
11 | Cc1nc(-c2ccc(OCC(C)C)c(C#N)c2)sc1C(=O)O | inactive | –
12 | Cc1c(C(=O)NN2CCCCC2)nn(-c2ccc(Cl)cc2Cl)c1-c1ccc(Cl)cc1 | inactive | –
13 | Cn1c(NCCN(CCO)CCCc2ccc([N+](=O)[O-])cc2)cc(=O)n(C)c1=O | inactive | –
14 | CCN(CCO)CCCC(C)Nc1ccnc2cc(Cl)ccc12 (stereo unspecified) | inactive | –
15 | CN(C)C(=O)COC(=O)Cc1ccc(OC(=O)c2ccc(N=C(N)N)cc2)cc1 | inactive | –
16 | COC1=C(OC)C(=O)C(CCCCCCCCCCO)=C(C)C1=O | inactive | –
17 | CC1(C)CCC(C)(C)c2cc(NC(=O)c3ccc(C(=O)O)cc3)ccc21 | inactive | –
18 | O=C(NCC1CCCCN1)c1cc(OCC(F)(F)F)ccc1OCC(F)(F)F (stereo unspecified) | inactive | –
19 | CCCS(=O)c1ccc2nc(NC(=O)OC)[nH]c2c1 (stereo unspecified) | – | -6.63% (inactive)
20 | O=C(NC(Cc1cc(=O)[nH]c2ccccc12)C(=O)O)c1ccc(Cl)cc1 (stereo unspecified) | inactive | –
21 | CCN(CC)C(=S)SSC(=S)N(CC)CC | 1.48 µM (active) and 596 nM (active) | –
22 | CN(c1nccc(=O)[nH]1)C1CCN(c2nc3ccccc3n2Cc2ccc(F)cc2)CC1 | inactive | –
23 | Cc1cc2c(s1)Nc1ccccc1N=C2N1CCN(C)CC1 | inactive | –
24 | CC1=C(C(=O)O)N2C(=O)[C@@H](NC(=O)[C@H](N)C3=CCC=CC3)[C@H]2SC1 | inactive | –
25 | Cc1cc(=O)oc2cc(O)ccc12 | inactive | –
26 | CN(C)c1ccc(O)c2c1C[C@H]1C[C@H]3[C@H](N(C)C)C(=O)C(C(N)=O)=C(O)[C@@]3(O)C(=O)C1=C2O | inactive | –
27 | Cc1ncc([N+](=O)[O-])n1CC(C)O (stereo unspecified) | inactive | –

Test system: MKL-1
Test: as above
Conditions: MCC and control cell lines, CellTiter-Glo viability, 72 h; series mostly up to 46 µM; activity change, negative = cytotoxicity: at the top concentration
How it was run: as §1

Row | SMILES | activity change, negative = cytotoxicity | Potency
28 | Cc1cc2cc3c(C)cc(=O)oc3c(C)c2o1 | -6.13% (inactive) | –
29 | CN(C)[C@@H](CCOc1cccc2ccccc12)c1ccccc1 | -24.9% (inactive) | –
30 | COc1ccc2cc([C@H](C)C(=O)O)ccc2c1 | – | inactive
31 | COc1cc(C(C)=O)ccc1OCCCN1CCC(c2noc3cc(F)ccc23)CC1 | – | inactive
32 | Cc1ccc(C)c(OCCCC(C)(C)C(=O)O)c1 | 11.8% (inactive) | –
33 | CCC[C@@H]1C[C@@H](C(=O)N[C@@H]([C@H]2O[C@H](SC)[C@H](O)[C@@H](O)[C@H]2O)[C@@H](C)O)N(C)C1 | – | inactive
34 | Clc1ccc(C(Cn2ccnc2)OCc2ccc(Sc3ccccc3)cc2)c(Cl)c1 (stereo unspecified) | – | inactive
35 | CS(=O)(=O)OCCCCOS(C)(=O)=O | – | inactive
36 | CC(=O)NC[C@H]1CN(c2ccc(N3CCOCC3)c(F)c2)C(=O)O1 | -0.695% (inactive) | –
37 | CC1=C(C)C(=O)C(C(CCCCCC(=O)O)c2ccccc2)=C(C)C1=O (stereo unspecified) | – | inactive
38 | COc1cc2nc(N3CCN(C(=O)C4CCCO4)CC3)nc(N)c2cc1OC (stereo unspecified) | – | inactive
39 | CCC1=C(C)CN(C(=O)NCCc2ccc(S(=O)(=O)NC(=O)NC3CCC(C)CC3)cc2)C1=O (stereo unspecified) | – | inactive
40 | Clc1ccc(C(Cn2ccnc2)OCc2c(Cl)cccc2Cl)c(Cl)c1 (stereo unspecified) | 2.35% (inactive) | –
41 | O=C(O)CCNC(=O)c1ccc(N=Nc2ccc(O)c(C(=O)O)c2)cc1 | – | inactive
42 | Cc1nc(-c2ccc(OCC(C)C)c(C#N)c2)sc1C(=O)O | – | inactive
43 | Cc1c(C(=O)NN2CCCCC2)nn(-c2ccc(Cl)cc2Cl)c1-c1ccc(Cl)cc1 | – | inactive
44 | Cn1c(NCCN(CCO)CCCc2ccc([N+](=O)[O-])cc2)cc(=O)n(C)c1=O | – | inactive
45 | CCN(CCO)CCCC(C)Nc1ccnc2cc(Cl)ccc12 (stereo unspecified) | 15.4% [at 4.84 µM] (inactive) | 3.72 µM (active)
46 | CN(C)C(=O)COC(=O)Cc1ccc(OC(=O)c2ccc(N=C(N)N)cc2)cc1 | – | inactive

Row | SMILES | activity change, negative = cytotoxicity | Potency
47 | CC(=O)Nc1ccc(O)cc1 | – | inactive
48 | COC1=C(OC)C(=O)C(CCCCCCCCCCO)=C(C)C1=O | – | 15 µM (active)
49 | COC(=O)[C@H](Cc1ccccc1)NC(=O)[C@@H](N)CC(=O)O (H-Asp-Phe-OMe) | – | inactive
50 | CC1(C)CCC(C)(C)c2cc(NC(=O)c3ccc(C(=O)O)cc3)ccc21 | – | inactive
51 | COC(=O)C1=C(C)NC(C)=C(C(=O)OCCCN2CCC(c3ccccc3)(c3ccccc3)CC2)C1c1cccc([N+](=O)[O-])c1 (stereo unspecified) | – | inactive and 23.7 µM (active)
52 | O=C(NCC1CCCCN1)c1cc(OCC(F)(F)F)ccc1OCC(F)(F)F (stereo unspecified) | -9.06% (inactive) | –
53 | CCCS(=O)c1ccc2nc(NC(=O)OC)[nH]c2c1 (stereo unspecified) | -27.1% (inactive) | –
54 | O=C(NC(Cc1cc(=O)[nH]c2ccccc12)C(=O)O)c1ccc(Cl)cc1 (stereo unspecified) | – | inactive
55 | CCN(CC)C(=S)SSC(=S)N(CC)CC | – | 1.18 µM (active) and 62.4 nM (active) and 422 nM (active)
56 | CN(c1nccc(=O)[nH]1)C1CCN(c2nc3ccccc3n2Cc2ccc(F)cc2)CC1 | – | inactive
57 | Cc1cc2c(s1)Nc1ccccc1N=C2N1CCN(C)CC1 | – | inactive
58 | CC1=C(C(=O)O)N2C(=O)[C@@H](NC(=O)[C@H](N)C3=CCC=CC3)[C@H]2SC1 | – | inactive
59 | Cc1cc(=O)oc2cc(O)ccc12 | – | inactive
60 | CN(C)c1ccc(O)c2c1C[C@H]1C[C@H]3[C@H](N(C)C)C(=O)C(C(N)=O)=C(O)[C@@]3(O)C(=O)C1=C2O | – | inactive
61 | Cc1cccc(CN2CCN(C(c3ccccc3)c3ccc(Cl)cc3)CC2)c1 (stereo unspecified) | – | inactive
62 | Cc1ncc([N+](=O)[O-])n1CC(C)O (stereo unspecified) | – | inactive
63 | CNC[C@H](O)c1ccc(O)c(O)c1 | – | inactive
64 | Clc1ccc(C(Cn2ccnc2)OCc2ccsc2Cl)c(Cl)c1 (stereo unspecified) | – | inactive
65 | COC(=O)N[C@H](C(=O)N[C@@H](Cc1ccccc1)[C@@H](O)CN(Cc1ccc(-c2ccccn2)cc1)NC(=O)[C@@H](NC(=O)OC)C(C)(C)C)C(C)(C)C | – | inactive
